Bioassay records from PubChem.
This excerpt belongs to a sample that is enriched for hits.
LmPK inhibitor – qHTS Assay for Inhibitors of Leishmania Mexicana Pyruvate Kinase (LmPK). Q27686. purified LmPK, Kinase-Glo ATP luminescence, 1 h. Potency, µM (titrated, usually from 57.5 µM), without a hit: at the top dose activity change, negative = inhibition, actives largely listed as inhibitors. actives 0.37% (n = 290,000); note: potency is the fitted concentration of half-maximal effect; % is set by controls: 0 for no effect and ±100 for the full control effect
Target sequence (Q27686 whole entry, looked up): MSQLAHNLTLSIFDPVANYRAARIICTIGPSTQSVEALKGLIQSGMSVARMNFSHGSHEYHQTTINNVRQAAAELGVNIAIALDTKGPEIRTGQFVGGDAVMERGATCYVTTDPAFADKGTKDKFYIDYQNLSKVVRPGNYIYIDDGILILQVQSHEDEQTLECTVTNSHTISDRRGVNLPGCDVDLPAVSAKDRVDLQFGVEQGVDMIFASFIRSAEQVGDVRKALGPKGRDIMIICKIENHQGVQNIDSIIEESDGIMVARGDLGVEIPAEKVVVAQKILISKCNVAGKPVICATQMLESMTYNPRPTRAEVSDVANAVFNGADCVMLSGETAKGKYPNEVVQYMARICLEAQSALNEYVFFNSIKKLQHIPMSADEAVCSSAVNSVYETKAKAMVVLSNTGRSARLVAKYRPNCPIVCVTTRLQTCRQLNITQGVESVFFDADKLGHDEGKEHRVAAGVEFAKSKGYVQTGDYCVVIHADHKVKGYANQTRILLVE
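Pyruvate kinase activity monitored as ATP production (luciferase luminescence). Conditions: 0.1 nM enzyme, 0.5 mM PEP, 0.1 mM ADP, 1 h, RT; normalized against uninhibited and no-enzyme wells.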
TbPYK inhibitor – qHTS of Trypanosoma Brucei Inhibitors. pyruvate kinase (Trypanosoma brucei), Q57TT1. TbPYK enzyme, Kinase-Glo Plus ATP luminescence, 45 min. Potency, µM (series often up to 76.8 µM), for inactives: at the top dose activity, negative = inhibition, most hits filed as inhibitors. actives 0.12% (n = 410,000). AID 624173, 2012; note: potency is the fitted concentration of half-maximal effect; % is set by controls: 0 for no effect and ±100 for the full control effect; nearly all actives have a fitted effect of over 50% in size
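Luminescence from Kinase-Glo Plus, added after a 45-minute room-temperature reaction, served as the end-point read-out. The enzyme and substrate were preincubated with compound before ADP (130 uM final) initiated turnover. Concentration-effect curves came from normalized qHTS data.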
RE007 growth inh – qHTS Assay for Inhibitors of the HIV-1 protein Vpr | S. pombe RE007 Vpr strain, BacTiter-Glo ATP luminescence, 24 h | actives 0.21% (n = 360,000) | Potency, µM (series often up to 92.2 µM), inactives show at the top dose activity change, negative = less growth, hits mostly inhibitors; active = well fitted falling curve with a large enough effect; inconclusive = small, poorly fitted or top-dose-only effect; inactive = no such curve, though single readings can be large or run the other way; note: potency is the fitted concentration of half-maximal effect; % is set by controls: 0 for no effect and ±100 for the full control effect; nearly all actives have a fitted effect of over 50% in size
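Fission yeast RE007 carrying one integrated HIV-1 vpr copy, seeded at OD 0.01 in PMG+AL medium with 23 nL pinned compound. Grown 24 h at 30 degrees; viability read by BacTiter-Glo luminescence after 5 min.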
FBPA Giardia inh – qHTS Assay for Inhibitors of Fructose-1,6-bisphosphate Aldolase from Giardia Lamblia; purified Giardia FBPA; Potency, µM (series often up to 59.6 µM), inactives show at the highest dose activity, negative = inhibition, actives largely listed as inhibitors; actives 0.71% (n = 290,000); AID 2451, 2010; note: potency is the fitted concentration of half-maximal effect; % is set by controls: 0 for no effect and ±100 for the full control effect; nearly all actives have a fitted effect of over 55% in size
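40 nM FBPA preincubated 10 min at RT with compound (up to 57.5 uM final), then substrate plus GAPDH/TPI/NAD/arsenate coupling and diaphorase/resazurin added. Fluorescence read after 20 min at RT, 525/598 nm.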
CHX counter – Cycloheximide Counterscreen for Small Molecule Inhibitors of Shiga Toxin; AID 2314, 2010; actives 12% (n = 300,000); cell reporter, cycloheximide protein synthesis inhibition counterscreen; max response, %; in the data active = max response mostly above about 13%, no sharp cut-off; inactive = mostly below about 14%; note: read at 38.3 µM for the half of the compounds with a filed dose; 0% is about no effect
Shiga toxin inh – A qHTS for Small Molecule Inhibitors of Shiga Toxin; Vero cells, Shiga toxin protein synthesis inhibition reporter; inhibition, % at 38.7 µM; actives 9.2% (n = 290,000); AID 2315, 2010; in the data active = inhibition mostly above about 28%, no sharp cut-off; inactive = mostly below about 43%; note: 0% is about no effect
* = called active by the depositor; i = inactive; ? = inconclusive; . = no result given; [ ] = dose if it differs, or a comment. Unless noted, calls come from the whole dose curve; as a rule, active = well fitted curve in the direction sought with a large enough effect; inconclusive = small, poorly fitted or top-dose-only effect, or another doubt; inactive = no such curve, though single readings can be large; an effect the other way counts as inactive or inconclusive.

SMILES	LmPK inhibitor	TbPYK inhibitor	RE007 growth inh	FBPA Giardia inh	CHX counter	Shiga toxin inh
CCN(CC)C(=O)COc1ccc(/C(C)=N/NC(=O)c2ccccc2Br)cc1	4.2%	1.8%	0.8%	-0.8%	26.6	22.1
O=C(OCc1nnc(-c2ccccc2)o1)c1ccc2c(c1)OCCO2	-1.6%	2.2%	-24.1%	0.4%	22.2*	45.2*
C=CCn1c(=O)c2ccccc2n2c(SCC(=O)O)nnc12	4.7%	5.9%	16.7%	-19.6%	-8.1	-13.0
Cc1ccc(NC(=O)COC(=O)C2=COCCO2)cc1	-5.2%	-11.5%	23.0%	1.1%	20.5*	48.3
Cc1nc(N)sc1-c1csc(N(C)c2ccc(O)cc2)n1	0.1%	-13.2%	-5.2%	-23.5%	23.4*	66.0*
COc1ccccc1C(=O)NCCC(=O)NCCOc1ccc(C)cc1	.	-11.8%	-1.9%	.	.	.
CCN(CC)CCN(C(=O)c1ccc(C(=O)c2ccccc2)cc1)c1nc2cc3c(cc2s1)OCO3	-4.7%	-4.7%	-5.8%	?	3.5	9.5
COc1cc(C2C(C(=O)c3ccc(C)o3)=C(O)C(=O)N2CCCn2ccnc2)cc(OC)c1OC (configuration not stated)	4.6%	4.5%	-9.2%	-14.2%	-2.3	15.2
C=CCn1c(-c2cccn(Cc3cccc(Cl)c3)c2=O)n[nH]c1=S	-0.7%	8.91µM*	8.9%	-14.8%	-3.2	-13.1
O=C(NCCc1ccc(Cl)cc1)C(=O)NCC(c1cccs1)S(=O)(=O)c1cccs1 (configuration not stated)	.	-6.5%	.	.	.	.
CCOc1cccc2sc(Nc3nc4ccc(NC(C)=O)cc4s3)nc12	0.9%	-8.3%	2.6%	-9.7%	27.4*	57.8*
O=C(Nc1cccnc1)c1ccc(-c2ccc(Cl)cc2)o1	1.3%	1.7%	2.9%	-1.0%	66.1*	72.5*
Cc1ccc2oc(C(=O)N3CCC(O)(c4ccccc4)CC3)c(C)c2c1	-1.7%	-0.7%	7.2%	-5.7%	11.5*	17.9
CCCCOc1ccc(-c2ncc(Cl)cn2)cc1	-2.7%	8.0%	5.6%	8.1%	17.4*	35.2*
CN1C(=O)C2(OCC(CO)([N+](=O)[O-])CO2)c2ccccc21 (configuration not stated)	-6.7%	0.4%	4.5%	12.2%	14.2*	50.5*
CC(C)NC(=O)N1CC[C@@]2(CCCN(C(=O)c3cnccn3)C2)C1	.	2.1%	.	5.4%	.	.
COC(=O)c1ccc(C2N=C(c3cccs3)CC(c3ccccc3O)N2)cc1 (configuration not stated)	0.3%	0.6%	-23.7%	-9.5%	38.1*	100.0*
Nc1c(O)ccc2c1C(=O)c1ccccc1C2=O	14.1µM*	?	?	?	11.8*	33.9
COc1ccc(Cc2nc3ccc(C(=O)N4CCCCC4CO)cc3o2)cc1OC (configuration not stated)	.	-0.2%	-2.7%	.	.	.
NCC(O)c1cc(O)c(O)cc1F (configuration not stated)	.	-5.0%	-0.1%[18.4 µM]	5.61µM*	.	.
COc1ccc2c(c1)O[C@@H](c1cccc(C(F)(F)F)c1)[C@H](OC(=O)NC1CCCC1)C2=O	.	.	.	1.0%	.	.
O=c1c2ccccc2nc(Cc2ccccc2)n1-c1ccccc1	-5.5%	0.9%	14.5%	3.4%	19.2*	18.4
Clc1ccc2nnnc(-c3ccccc3)c2c1	-2.9%	-2.0%	26.0%	7.0%	52.1*	97.8*
O=C(N/N=C/c1sc(=O)[nH]c1-[n+]1ccccc1)c1ccccc1[O-]	-5.4%	-0.9%	5.2%	?	9.9	20.3
COC(=O)Cc1ccc(NC(=S)NCC(C)C)cc1	-9.3%	-9.7%	4.2%	-1.5%	16.2*	11.0
COc1ccc(NC(=O)C(=O)NCCCO)cc1Cl	-1.1%	-2.6%	1.5%	1.7%	24.2*	61.6*
CCOc1ccccc1/C=C/c1cc(C(=O)O)c2ccccc2n1	2.0%	-10.7%	-14.8%	-7.4%	2.5	-6.1
COC(=O)/C=C/C(=O)Nc1cccc(C(F)(F)F)c1	-1.0%	3.3%	-27.1%	2.1%	-1.7	18.5
COC(=O)Cn1c(C2CC(=O)N(c3c(C)cccc3C)C2)nc2ccccc21 (configuration not stated)	.	-0.8%	.	.	.	.
Cn1cccc1C(=O)C(=O)Nc1cc(Cl)cc(Cl)c1	?	?	?	8.0%	7.8	23.4
